Pf Dd2 inh – inhibitors of Plasmodium falciparum Dd2 growth. P. falciparum Dd2 growth, SYBR Green, 72 h. Potency, µM (titrated, usually from 28.9 µM), most hits filed as inhibitors. 120,000 compounds, 4.3% hits. AID 1347417; active = well fitted inhibition curve with a large enough effect; also: nearly all actives have a fitted effect of over 65% in size
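Readout: SYBR Green fluorescence, 485 nm excitation, 535 nm emission, after ~16 h lysis at 37C. Before that, Dd2-infected red cells (2.5% hematocrit) grew 72 h with compound, 29 uM top final concentration.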
Hits are given with their value; i = inactive; [ ] = remark or other dose. Shown is part of a subset that was picked to be rich in hits.

SMILES	Pf Dd2 inh
C=CCc1ccccc1OCC(O)CN1CCN(c2ccccc2)CC1 (configuration not stated)	i
Cc1nc(-c2ccc(F)cc2)n(Cc2cccc(F)c2)c(=O)c1CCO	i
CCN(CC)C(=O)c1sc2c(c1C)c(=O)n(-c1ccc(C)c(C)c1)c(=O)n2Cc1cc(=O)n2c(C)cccc2n1	i
COc1ccccc1C(=O)N(C)Cc1cccn1C	i
CC(=O)N1CCC(NC[C@@H]2C=C(C)[C@H](Cc3nc4ccc(F)cc4[nH]3)C[C@H]2C(C)C)CC1	11µM
CCn1c2c(c(=O)n1-c1ccccc1)CCN(C(=O)c1ccnn1C)C2	i
Cc1ccc(CN2C(=O)NC3(CCN(C(=O)c4ccsc4)CC3)C2=O)cc1	i
COc1ccc(-c2cc(N3CCC(NC(=O)COc4ccccc4C)CC3)n[nH]2)cc1	i
Cc1nnc2n1CCC(NC(=O)Cc1c[nH]c3ccccc13)CC2 (configuration not stated)	i
COc1ccc(NC(=O)N2CCc3c(C(=O)NCCCN4CCCC4=O)cccc32)cc1	i
CC(=O)NC1CC2(CCN(C(=O)c3c(C)noc3C)CC2)c2ccccc21 (configuration not stated)	i
O=c1c2c(n(Cc3cccnc3)n1-c1ccccc1)CN(CC1CC1)CC2	i
Cc1cc(C)c(NC(=O)Cn2c(=O)n(Cc3ccc(C(=O)NCc4ccc5c(c4)OCO5)cc3)c(=O)c3ccccc32)c(C)c1	i
O=C(c1ccccc1)N1CCC(N(C(=O)C2CC2)C2CCOCC2)CC1	i
COc1ccc(-c2nc(C3CN(C(=O)NCc4ccccc4)C3)no2)cc1	i
CN(C)C(=O)c1c(NC(=O)c2ccccc2F)sc2c1CCCC2	i
COc1cc(Cl)c(C)cc1NC(=O)c1sc2nc(C)cc(C)c2c1N	i
Cc1cn(CCn2ccnc2-c2nc[nH]c2C)nn1	i
COc1ccc(C(=O)NC2CCN(c3cc(-c4ccccc4)[nH]n3)C2)c(C)c1 (configuration not stated)	i
O=C(c1cccnc1)N1CCC2(CCCCO2)CC1	i
Cc1cc(C)cc(-c2ccc(C=O)cc2)c1	i
Cc1cccc(OCC(=O)Nc2nc3c(s2)CC(C(C)(C)C)CC3)c1C (configuration not stated)	i
COC(=O)c1ccc2nc(C[C@@H]3C[C@@H](C(C)C)[C@H](CNC4CCN(C)CC4)C=C3C)[nH]c2c1	3.2µM
CC1=C[C@@H](CN2CCC(O)CC2)[C@H](C(C)C)C[C@H]1Cc1nnc(C(C)(C)C)o1	10µM
COc1ccc(NC(=O)Cn2c(-c3ccccc3)nc(C)c(CCO)c2=O)cc1OC	i
SMILES	Pf Dd2 inh
CCN1c2cc(C(=O)Nc3ccc(OC(F)(F)F)cc3)ccc2C(=O)N2CCCC21 (configuration not stated)	i
O=C(COc1ccc(F)cc1)Nc1cccc(-c2nnc3n2CCCC3)c1	8.9µM
CCCN(C)c1nccnc1OC1CCN(C(=O)c2ccc(F)cc2)C1 (configuration not stated)	10µM
Cc1cccc(N(C)C(=O)Cn2nc3n(c2=O)CCCC3)c1	i
CN1CCCCCCN(S(=O)(=O)c2cccc(F)c2)CCC1=O	i
O=S(=O)(c1cc(F)cc(F)c1)N1CCCC(Cn2c(C3CC3)nc3cccnc32)C1 (configuration not stated)	i
Cc1cnc(C)c(-c2cc(O)c3c(c2)CN(CC2CNC(=O)O2)CCO3)n1 (configuration not stated)	i
O=C(c1cn[nH]c1)N1C[C@@H](COCC2CC2)[C@H](c2ccncc2)C1	i
CCc1nc2c(c(-c3ccc(OC)cc3)n1)CN(C(=O)c1ccc(OC)cc1)CC2	i
CCn1nc(C)c(CCC(=O)NC2CCCc3c2[nH]c2c(Cl)cccc32)c1C (configuration not stated)	i
O=c1oc2c(CN3CCCC3)c(O)ccc2cc1-c1ccccc1	11µM
CC(=O)N1Cc2ccccc2CC2(CCCN(Cc3ccc(O)cc3)C2)C1 (configuration not stated)	i
CC1(C(=O)NCc2ccncc2)CCCc2cnc(Nc3ccccc3)nc21 (configuration not stated)	i
COc1ccc(C2=CC(c3ccccc3F)n3ncc(C(=O)Nc4ccc(C)cc4)c3N2)cc1 (configuration not stated)	7.94µM
O=C(/C=C/c1ccccc1)Nc1nc2n(n1)C(c1ccc(Cl)cc1)C=C(c1ccccc1)N2 (configuration not stated)	11.2µM
CNC(=O)[C@H]1C[C@H](Oc2ccccc2)CN1C(=O)Cn1ccnc1	i
CC1=C(C(=O)OC(C)(C)C)C(c2ccccc2)N2C(CC(=O)N3CCCC3)=CSC2=N1 (configuration not stated)	i
CSc1ccc(CN2C(=O)C3(CCOCC3)CC2c2nnnn2C(C)(C)C)cc1 (configuration not stated)	i
CC(C)NC(=O)N1CCNc2cnc(Nc3cccc(F)c3)nc2C1	i
Cc1cnn(CCC(=O)NC2CCc3nnc(C)n3CC2)c1 (configuration not stated)	i
CC1=C[C@@H](CNC(=O)c2ccccc2)[C@H](C(C)C)C[C@H]1CC(=O)N1CCN(C)CC1	i
CC(C)c1nc2c(c(-c3ccc(O)cc3)n1)CN(CC1CCCCC1)CC2	3.55µM
Cc1ccc(NC(=O)C2CCCN(S(=O)(=O)c3cccc4nsnc34)C2)cc1C (configuration not stated)	i
O=C1CCN(C(=O)c2ccco2)CCCC(C(=O)NCc2ccccc2)CCN1 (configuration not stated)	i
CC1=C[C@@H](CNCc2ccccc2O)[C@H](C(C)C)C[C@H]1Cc1nc2c(C)cccc2[nH]1	i
SMILES	Pf Dd2 inh
Cc1cnc(CCNC(=O)COc2ccccc2)n1C1CCC1	3.16µM
Cn1c(C(=O)N2CCCC(C(=O)N3CCN(c4ccccc4)CC3)C2)cc2sccc21 (configuration not stated)	i
Cc1cnc(C2CCOCC2)n1CC1CCN(S(=O)(=O)c2cccnc2)CC1	i
COC[C@H]1C[C@@H](NC(C)=O)[C@H](O)[C@@H]1O	i
Cc1ccc(CN2CCCC3(CNc4ccccc4[S+](=O)([O-])N3)C2)cc1 (configuration not stated)	i
CC(C)c1nc2c(c(-c3ccc(O)cc3)n1)CN(Cc1ccccn1)CC2	i
CCCN(c1ccccc1CC)S(=O)(=O)c1ccc2c(c1)CC(C)N2C(=O)C1CC1 (configuration not stated)	8.9µM
CN1CCN(c2nc3c(c(=O)[nH]2)CCN(Cc2ccc(Cl)c(F)c2)CC3)CC1	i[5.79 µM]
Cc1nc2cccnc2n1CC1CCCN(S(=O)(=O)Cc2ccccc2)C1 (configuration not stated)	i
COc1cccc(CNC(=O)N2CCCC(Cn3c(C)nc4cccnc43)C2)c1 (configuration not stated)	i
O=S1(=O)N(Cc2ccccc2)CCCN1Cc1cccc(Cl)c1	i
CC1CCN(C(=O)CSc2nc3c([nH]c4ccccc43)c(=O)n2-c2ccccc2)CC1	i
CCC(O)c1nc2ccccc2n1Cc1cc(C)ccc1C (configuration not stated)	11.2µM
CCOc1ccc(C(=O)Nc2ccc3nc(SCCOc4ccccc4)sc3c2)cc1	i
COc1cc(F)ccc1-c1nc(-c2c(C)noc2C)cc2c1cc(C)n2C	i
CC(C)NC(=O)NC[C@H]1OC[C@@H](NCc2ncc[nH]2)[C@@H]1O	i
CN(Cc1cccc(F)c1)Cc1ccccc1C(F)(F)F	i
Cc1ccc(C(=O)N[C@H]2CO[C@H]3[C@@H]2OC[C@@H]3n2cc(CN(C)Cc3ccccc3)nn2)cc1	i
CCCc1ccc(C2Sc3ccccc3NC3=C2C(=O)c2ccccc23)cc1 (configuration not stated)	3.16µM
Cc1cc(Cl)ccc1-c1cccc(C=O)c1	i

Screening results deposited in PubChem by National Center for Advancing Translational Sciences (NCATS).
